According to PubChem BioAssay AID488841 (Sanford-Burnham Center for Chemical Genomics, 2010):
Screen size: about 1,400 compounds; about 380 (27%) were called active.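 How the source made its calls: active means mean inhibition above 50% across duplicate retests at 10 µM; inactive means the rest.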 Some of the results follow.

Assay: yeast NALP1 reporter signal suppression – S. cerevisiae, luminescence, single concentration, NALP1 inhibitor project, confirmation (AID 488841);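 further: plate controls were DMSO in galactose medium for no effect and cells in plain SD medium for full effect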
Conditions: S. cerevisiae NALP1/ASC/Caspase-1 reporter, beta-gal luminescence; at 10 µM; hits give high values

Compound	inhibition
COc1ccccc1OCC(=O)NCCSCc1ccccc1Cl	55.5% (active)
CCOc1ccc(OCCCCn2ccnc2)cc1	34.5% (inactive)
CCOc1ccc(C(=O)C(CCC(CN(C)C)C(=O)c2ccc(OCC)cc2)CN(C)C)cc1 (centres undefined)	73% (active)
COc1ccc2[nH]c(C)c(CCNC(=S)Nc3cc(C)cc(C)c3)c2c1	30% (inactive)
CCCCNC1CCS(=O)(=O)C1 (centres undefined)	24% (inactive)
Cc1cccc2sc(N(CCCN(C)C)C(=O)CCS(=O)(=O)c3ccccc3)nc12	69.6% (active)
COc1ccccc1-c1nnc2sc(COc3ccc(Cl)cc3)nn12	49.2% (inactive)
COc1ccc(OCC#CCNC(C)(C)C)cc1	33.4% (inactive)
O=C(CCSc1nc2cc(Cl)ccc2o1)N1CCOCC1	24.1% (inactive)
CCOCCCNCc1ccc(OCc2ccccc2Cl)cc1	49.2% (inactive)
CCOc1nc(N2CCOCC2)nc(N2CCOCC2)n1	29.6% (inactive)
COC(=O)/C=C\C(=O)Nc1cccc([N+](=O)[O-])c1	51.5% (active)
CC(C)NC(=O)CCCOc1ccc(Cl)cc1Cl	54.9% (active)
C=CCNC(=S)N/N=C(\C)c1ccccn1	57.5% (active)
Nc1[nH]ncc1N=Nc1ccc(Cl)cc1	56.7% (active)
COc1ccc2cnn(-c3ccc(C)cc3)c(=O)c2c1OC	36.9% (inactive)
O=[N+]([O-])c1ccc(/C=N/NS(=O)(=O)c2ccc(Cl)cc2)o1	36.3% (inactive)
CCN(CC)c1ccc(NC(=O)Cn2cc3c(n2)CCC(C)C3)c(C)c1 (centres undefined)	50.9% (active)
Cc1ccc2nc(Cl)c(C3CC(c4cccs4)=NN3C(=O)CCCC(=O)O)cc2c1 (centres undefined)	33.7% (inactive)
CCn1c(COc2ccccc2C)nnc1SCC(=O)N1CCN(c2ccccc2)CC1	20.6% (inactive)
Cc1ccc(Sc2nnc(Cc3ccccc3)c3ccccc23)cc1	38.2% (inactive)
COc1ccccc1NS(=O)(=O)c1ccc(NC(=O)Cc2cccs2)cc1	31.7% (inactive)
CC(C)c1ccc(-c2c(C#N)c(N)nc3c2CCCCC3)cc1	23.8% (inactive)

Compound	inhibition
CNc1nc(SCc2ccccc2Cl)nc2c1CCCC2	99% (active)
Cc1ccc(S(=O)(=O)NC2=NCN(CCOC(=O)c3ccc([N+](=O)[O-])cc3)CN2)cc1	22.2% (inactive)
CC1CC(C)CN(S(=O)(=O)c2ccc(C(=O)NCc3ccc4c(c3)OCO4)cc2)C1 (centres undefined)	24.1% (inactive)
CCSc1nnc(-c2cnn(-c3ccccc3)c2-n2cccc2)n1C	26.1% (inactive)
CC(C)Cc1nnc(NC(=O)CSc2nc(N)cc(=O)[nH]2)s1	23.4% (inactive)
CCCNC(=O)c1nnsc1S(=O)(=O)c1ccc(Cl)cc1	95% (active)
CC(C)C(C)NC(=O)COc1ccc(S(=O)(=O)N2CCOCC2)cc1[N+](=O)[O-] (centres undefined)	10.1% (inactive)
Cc1ccc(C(=O)NCCCNc2ccc(C(F)(F)F)cc2[N+](=O)[O-])cc1	31.8% (inactive)
O=C(Nc1ccon1)c1cc2ccccc2oc1=O	31.5% (inactive)
Cc1cc(C)cc(Cn2ncc(Cl)c(Cl)c2=O)c1	60.6% (active)
COc1cccc(F)c1C(C[N+](=O)[O-])c1c(N)n(C)c(=O)n(C)c1=O (centres undefined)	89.5% (active)
Cc1oc(-c2ccccc2Cl)nc1CSc1nc2c(c(=O)[nH]1)CCC2	31.5% (inactive)
O=[N+]([O-])/C=C/c1ccc2c(ccn2Cc2ccccc2)c1	99.9% (active)
c1ccc(-c2nc3cc4ccccc4cc3[nH]2)nc1	73.2% (active)
CCOC(=O)c1nn(-c2ccc(C)cc2)cc1C(=O)c1ccccc1	46.5% (inactive)
CC(CC(=O)Nc1cccc(Cl)c1)c1ccccc1 (centres undefined)	42.7% (inactive)
Cc1ccc(C)c(NC(=O)c2ccc(OC(=O)c3ccco3)cc2)c1	36.8% (inactive)
COc1ccc(Nc2cc(C)c3ccc(O)cc3n2)cc1	89.7% (active)
O=C(/C=C/c1ccccn1)c1ccc(Br)cc1O	67.5% (active)
CCOc1ccccc1C(=O)OCC(=O)Nc1ccc(N2CCCCC2)cc1	36.1% (inactive)
COc1ccnc(N2CCN(c3ccccc3)CC2)c1C#N	53.9% (active)
COc1cccc(-c2nn(C)c3sc(C(=O)N4CCOCC4)cc23)c1	35.3% (inactive)
FC(F)(F)C(F)(F)c1nnc2ccc(-n3ccnc3)nn12	23% (inactive)

Compound	inhibition
O=C(CN1CCOCC1)Nc1ccccc1Sc1ccc(Cl)cc1	32.2% (inactive)
O=C(Cc1ccc(-n2c(=O)[nH]c3ccccc3c2=O)cc1)N1CCN(c2ccccc2)CC1	18.6% (inactive)
CCn1c2ccccc2c2cc(NC(=O)c3ccc(C)c([N+](=O)[O-])c3)ccc21	42.1% (inactive)
CCOc1cc(-c2c(C)c(C)nc(N)c2C#N)ccc1O	30.4% (inactive)
CN(C)c1ccc(/C=N/NC(=O)c2nnn(-c3nonc3N)c2CN(C)c2ccccc2)cc1	25.6% (inactive)
O=C(Nc1nc2c(c(=O)[nH]1)CCCC2)C1CC1	27% (inactive)
NC(=NCCc1ccc(Cl)cc1)NS(=O)(=O)c1ccc(F)cc1	23.1% (inactive)
CCCOc1ccc(OCCSc2ncccn2)cc1	39.4% (inactive)
CCn1c(C(=O)N2CCc3ccccc3C2)cc2oc3ccccc3c21	32.4% (inactive)
Cc1cc(Nc2ccccc2)nn1C(=O)c1ccccc1	44.5% (inactive)
COc1ccc(Nc2ccnc(Nc3ccc(OC)cc3)n2)cc1	55% (active)
CC1CCCN(CCCOc2ccc(Cl)cc2Br)C1 (centres undefined)	56.8% (active)
Clc1ccc2c(N/N=C/c3cccc(Br)c3)ccnc2c1	42.9% (inactive)
O=C(COc1cccc2ccccc12)N1CCN(c2ccccc2)CC1	48.1% (inactive)
Cc1ccnc(NS(=O)(=O)c2ccc(NC(=O)CSc3nc(-c4ccccc4)cc(=O)[nH]3)cc2)n1	12.6% (inactive)
CCOC(=O)c1ccc(NC(=O)CSc2nnc(CNc3ccc(C)cc3)n2C)cc1	32.1% (inactive)
CCOc1ccc(C(=O)NC(=S)Nc2ccccc2N2CCCCC2)cc1[N+](=O)[O-]	43.9% (inactive)
OC(COCc1ccc2c(c1)OCO2)CN1CCN(Cc2ccccc2)CC1 (centres undefined)	32% (inactive)
O=C(Cc1coc2cc3c(cc12)CCC3)NCC1(N2CCCCC2)CCCCC1	22.9% (inactive)
Cc1ccc2c(Cl)c(C)c(N3CCCCC3)nc2n1	55.4% (active)
O=C(/C=C/c1ccccc1)N1CCC(c2ccccc2)C1 (centres undefined)	54% (active)
Cc1nc2c(=O)n(C)c(=O)n(C)c2nc1Cl	36.3% (inactive)
NC(=O)/C=C\C(=O)Nc1cccc(C(F)(F)F)c1	71.8% (active)
